The source of these data is PubChem BioAssay.

Structures are written as SMILES. Results with a measured potency or affinity are listed apart. Active and inactive are the calls of the source.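 Rule for the calls: active = a fitted half-maximal concentration no higher than twice the top valid tested dose, with signal falling as cells die; inconclusive = flat curve between -70% and -30%, or poor fit; inactive = the rest, including signal rising instead of falling.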

This assay can be described thus: viability loss in HeLa cells – cell-based, ATP luminescence, cherry-pick samples, cytotoxicity control, dose response (AID 687004). To be noted: ATP luminescence (CellTiter-Glo), 48 h; series mostly up to 26 µM. (ATP-based viability assays read luminescence as a measure of living cells.)
Take `COc1ccc(-c2cnc3c(c2)C(=O)N([C@@H](C)CO)C[C@H](C)[C@@H](CN(C)S(C)(=O)=O)O3)cc1`: the compound was called inactive.
As for `C[C@H]1CN([C@@H](C)CO)C(=O)c2cc(NC(=O)CCN3CCOCC3)ccc2O[C@@H]1CN(C)Cc1ccc(C(=O)O)cc1`, the entry is “inactive”; as for `Cc1cccc(C)c1NC(=O)C(CCc1ccccc1)N1CCN(C)CC1` (configuration not stated), “inactive”.
As for `O=C(NC1CCCC1)N1CCCCN2[C@H](CO)[C@@H](c3ccc(-c4cncnc4)cc3)[C@H]2C1`, the entry is “inactive”; as for `CO[C@@H]1CN(C)C(=O)c2ccc(NC(=O)Nc3ccccc3)cc2OC[C@H](C)N(C(C)=O)C[C@H]1C`, “inactive”; as for `CCc1ccc(NC(=O)C2NC(=O)CC2c2ccccc2)cc1` (configuration not stated), “inactive”.
As for `C[C@@H]1CN([C@@H](C)CO)C(=O)c2cccc(NC(=O)Nc3ccccc3)c2O[C@H]1CN(C)S(=O)(=O)c1cn(C)cn1`, the compound was classed as inactive.
As to `COCC(=O)NC[C@H]1N[C@H](CO)[C@@H]1c1ccc(C2=CCCC2)cc1`, the call was inactive.
To `CO[C@H]1CN(C)C(=O)c2cc(NC(C)=O)ccc2OC[C@H](C)N(Cc2cccc(F)c2)C[C@@H]1C` belongs “inactive”; to `C[C@@H]1CN([C@@H](C)CO)S(=O)(=O)c2ccc(C#C[C@@H](C)O)cc2O[C@@H]1CN(C)C(=O)C1CCCCC1`, “inactive”; to `CCCN1C[C@H](C)[C@@H](OC)CN(C)C(=O)c2cc(NC(=O)c3cccc(F)c3)ccc2OC[C@H]1C`, “inactive”.
To `C[C@@H]1CCCCO[C@H](CN(C)C(=O)c2ccncc2)[C@H](C)CN([C@H](C)CO)C(=O)c2cc(NC(=O)CCC(F)(F)F)ccc2O1` belongs “inactive”; to `C[C@H](CO)N1C[C@H](C)[C@@H](CN(C)S(C)(=O)=O)Oc2cc(C#Cc3ccccc3)ccc2S1(=O)=O`, “inactive”.
To `CC(C)NC(=O)Nc1ccc2c(c1)C(=O)N([C@@H](C)CO)C[C@@H](C)[C@H](CN(C)Cc1ccncc1)OCCCC[C@@H](C)O2` belongs “inactive”; to `Cc1noc(C)c1S(=O)(=O)Nc1ccc2c(c1)CC(=O)N([C@@H](C)CO)C[C@H](C)[C@@H](CN(C)S(=O)(=O)c1cn(C)cn1)O2`, “inactive”; to `O=C(C[C@@H]1CC[C@H]2[C@@H](COC[C@@H](O)CN2Cc2ccc(Cl)cc2)O1)NCc1cccc(F)c1`, “inactive”.
Turning to `COc1ccc(NC(=O)Nc2ccc3c(c2)C(=O)N([C@@H](C)CO)C[C@@H](C)[C@H](CN(C)C(=O)Cc2ccccc2)OCCCC[C@H](C)O3)cc1`, the outcome was inactive.
To `C[C@@H]1CN([C@H](C)CO)C(=O)Cc2cc(NC(=O)Nc3cccc4ccccc34)ccc2O[C@@H]1CN(C)Cc1ccc(C(=O)O)cc1` belongs “inactive”; to `CC=Cc1ccc2n(c1=O)C[C@H]1[C@H](CO)[C@@H](C(=O)NCc3ccc4c(c3)OCO4)[C@@H]2N1C(=O)C1CC1` (mixture of isomers), “inactive”; to `Cc1cccc(C)c1NC(=O)C(C)N1CCCCC1` (configuration not stated), “inactive”.
To `COCC(=O)N1[C@H](C#N)[C@H](c2ccc(C#Cc3ccccc3F)cc2)[C@H]1CO` belongs “inactive”.
To `CCC(=O)N(C)C[C@H]1Oc2cc(C#CC(C)(C)O)ccc2S(=O)(=O)N([C@H](C)CO)C[C@@H]1C` belongs “inactive”.
For `CCCNC(=O)N1C[C@@H]2[C@H](c3ccccc31)[C@H](CO)N2Cc1ccc(OC)cc1`, the outcome was inactive.
As for `C[C@@H]1CN([C@@H](C)CO)C(=O)c2cc(NS(=O)(=O)c3ccc(F)cc3)ccc2O[C@@H](C)CCCCO[C@@H]1CN(C)Cc1ccc2c(c1)OCO2`, the entry is “inactive”; as for `C[C@H](CO)N1C[C@H](C)[C@@H](CN(C)C(=O)c2cccc(F)c2)Oc2cc(-c3cncnc3)ccc2S1(=O)=O`, “inactive”.
Regarding `CO[C@H]1CN(C)C(=O)c2cc(NS(=O)(=O)c3ccc(C)cc3)ccc2OC[C@H](C)N(C)C[C@H]1C`, the compound was classed as inactive.
On to `COc1ccc(NC(=O)Nc2ccc3c(c2)C(=O)N([C@H](C)CO)C[C@@H](C)[C@@H](CN(C)C(=O)CCC(F)(F)F)OCCCC[C@H](C)O3)cc1`, for which the result was inactive.
As to `C=CCNC(=O)CN(c1ccc(F)cc1)S(=O)(=O)c1ccc(OC)cc1`, the outcome was inactive.
To `COc1ccc(-n2ncc3c(SCC(=O)OC(C)C)ncnc32)cc1` belongs “inactive”; to `COCC(=O)N1C[C@H](C)[C@H](OC)CN(C)C(=O)c2ccc(NC(=O)NC(C)C)cc2OC[C@@H]1C`, “inactive”; to `COc1ccc(S(=O)(=O)N[C@@H]2C=C[C@@H](CC(=O)N3CCC(Cc4ccccc4)CC3)O[C@H]2CO)cc1`, “inactive”.
As for `C/C=C/c1cnc2c(c1)C(=O)N([C@@H](C)CO)C[C@@H](C)[C@@H](CN(C)C(=O)C1CCCCC1)O2`, the entry is “inactive”.
